SIRT5 inh – SIRT5 desuccinylase inhibitors, primary screen, biochemical, fluorescence imaging, single point, set 5; NAD-dependent protein deacylase sirtuin-5, mitochondrial (Homo sapiens), Q9NXA8; Purified SirT5, succinyl-peptide AMC, trypsin-coupled fluorescence; inhibition, % at 15 µM; 330,000 tested, 1.1% active; AID 652115, 2013; in the data active = inhibition above about 15%
Target sequence (Q9NXA8 whole entry, looked up): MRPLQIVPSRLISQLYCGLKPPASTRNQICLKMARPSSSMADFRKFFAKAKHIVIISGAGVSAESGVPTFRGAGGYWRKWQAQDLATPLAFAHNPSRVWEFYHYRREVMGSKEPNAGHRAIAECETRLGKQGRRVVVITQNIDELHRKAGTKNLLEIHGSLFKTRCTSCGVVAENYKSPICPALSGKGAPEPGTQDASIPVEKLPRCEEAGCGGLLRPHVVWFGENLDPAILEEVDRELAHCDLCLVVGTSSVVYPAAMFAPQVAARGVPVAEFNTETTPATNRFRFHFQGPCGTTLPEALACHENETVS
PAX8 inh HTS – inhibitors of PAX8-driven TPO luciferase reporter, primary screen, RMG-I cells, single concentration. AID 652154, 2013. SteadyGlo, 24 h. inhibition, % at 12.6 µM. 360,000 tested, 1.2% active;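 active = mean replicate inhibition at least 60% with every replicate also reaching 60%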;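 also: luciferase light reporting Pax8 driven TPO promoter activity; plate controls were median of neutral control wells for no effect and mitoxantrone controls for full effect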
rRNA inh HTS – reduced GFP signal of wild-type E. coli, primary screen, bacterial rRNA inhibitor project, GFP/RFP fluorescence, OD600, single point. GFP signal change (wild-type ribosome), % (concentration not given with the values). AID 720706, 2013. 350,000 tested, 1.6% active. E. coli WT GFP vs humanized-ribosome RFP mutants, 24 h; hits give low values; DMSO median 0, no signal -100;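 active = significant combined selectivity score with lowered wild-type GFP, culture density cut under 30%, mutant RFP and density less affected; inactive = any of these conditions unmet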
EWS-Fli inh – EWS/Fli-driven NR0B1 reporter inhibitors, primary screen, A673 cells, NR0B1 luciferase, luminescence, MLPCN library. viability-normalised. inhibition, % at 12.6 µM. 350,000 tested, 0.67% active. AID 651661, 2012;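 active = mean inhibition of at least 50% after viability correction, with every replicate also passing that limit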;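 also: firefly luciferase signal divided by Alamar Blue viability fluorescence both relative to DMSO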
PGC1a acetyl inh – inhibitors of PGC1a acetylation signal, primary screen, cell-based, U2OS, AlphaScreen, inhibitor mode; inhibition, % at 15.6 µM; AlphaScreen anti-acetyl-lysine; with virally co-expressed GCN5 acetyltransferase; AID 651687, 2012; 350,000 tested, 0.17% active;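 active = every replicate shows inhibition of at least 40%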;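 also: 0% = neutral control wells and 100% = positive control wells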
LGR2 antag – inhibitors of bursicon-induced LGR2 CRE-luciferase signal, primary screen, cell-based, HEK293, CRE-luciferase reporter, bursicon stimulation; 380,000 tested, 0.35% active; AID 720647, 2013; bursicon-stimulated, 4 h; inhibition, % at 9.99 µM; Drosophila bursicon receptor LGR2 (rickets);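 active = drop in luminescence signal, shown as inhibition above about 50% in the replicate tests, limit read from the data, passing the limit was not always enough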;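 also: agonist challenge used bursicon conditioned medium at about half maximal strength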
* = called active by the depositor; · = no result shown. Sampled rows, rich in hits. Any-hit rate of the full collection: about 3.4%.

SMILES	SIRT5 inh	PAX8 inh HTS	rRNA inh HTS	EWS-Fli inh	PGC1a acetyl inh	LGR2 antag
O=C(N/N=C/c1ccccn1)c1ccccc1	4	60	-26*	-83	·	6
Cc1noc(C)c1NC(=O)Nc1ccc2c(c1)C(=O)N([C@@H](C)CO)C[C@@H](C)[C@H](CN(C)Cc1ccc(C(=O)O)cc1)OCCCC[C@@H](C)O2	·	-1	3	-10	5	7
N#C[C@@H]1[C@H](c2ccccc2-c2ccccc2F)[C@@H](CO)N1C(=O)c1cccc(F)c1	18*	6	-9	1	-11	16
COC(=O)c1ccc(NC(=O)CCS(=O)(=O)c2ccc(Br)s2)cc1	·	5	·	·	-4	·
COc1ccc2c3c(n(C)c2c1)[C@H](CO)N(C(=O)CN(C)C)CC31CCN(C(=O)NC(C)C)CC1	4	-30	3	-12	-3	7
COC(=O)c1c(NC(C)=O)sc(Cc2ccccc2)c1C	·	2	·	·	-6	·
C[C@@H]1CN([C@@H](C)CO)C(=O)c2cc(-c3cccc(F)c3)cnc2O[C@@H]1CN(C)Cc1ccncc1	21*	12	·	0	-2	·
Cc1ccccc1-c1ccc([C@@H]2[C@H](CO)N3C(=O)CN(C(=O)c4ccncc4)C[C@@H]23)cc1	-6	0	1	-2	-1	5
CCN1C(=O)CSC1=NC12CC3CC(CC(C3)C1)C2	-3	·	-22	14	-7	8
COc1ccc([N+](=O)[O-])c(S(=O)(=O)c2ccc(Cl)cc2)n1	·	82*	8	20	45*	97*
C[C@H](CO)N1C[C@H](C)[C@H](CN(C)S(=O)(=O)c2ccccc2)OCCCC[C@H](C)Oc2ccc(NC(=O)Nc3ccc(F)cc3)cc2C1=O	-1	58	-1	10	-3	5
Cc1cc(C)c(Cc2c(C)nc3c(C(=O)NCc4ccco4)cnn3c2C)c(C)c1	7	·	-9	34	12	56*
CCCCC[C@H](C)N1C[C@@H](COCc2ccccc2)Oc2cc(N3CCC[C@H]3CO)ccc2S1(=O)=O	21*	5	13	0	·	8
C[C@@H]1CCCCO[C@H](CN(C)Cc2ccc(C(F)(F)F)cc2)[C@@H](C)CN([C@@H](C)CO)C(=O)c2cc(NC(=O)Nc3ccccc3)ccc2O1	·	59	0	69*	1	14
C[C@@H]1CN([C@H](C)CO)C(=O)Cc2cc(NC(=O)Nc3ccc(C(F)(F)F)cc3)ccc2O[C@H]1CN(C)S(=O)(=O)c1cccs1	4	-18	0	-5	3	11
CC(C)CC#Cc1ccc2c(c1)O[C@@H](CN(C)C(=O)Nc1ccccc1)[C@H](C)CN([C@@H](C)CO)S2(=O)=O	3	·	-4	36	-15	6
CC(C)[C@@H](C)NC(=O)N(C)C[C@H]1OCc2ccccc2-c2ccccc2C(=O)N([C@H](C)CO)C[C@H]1C	·	·	-1	·	·	·
COC(=O)C[C@H]1C[C@@H]2c3cc(NC(=O)CC4CC4)ccc3O[C@@H]2[C@@H](CO)O1	-3	14	2	1	0	19
CN1C/C(=C\c2ccc(N3CCOCC3)cc2)C(=O)/C(=C/c2ccc(N3CCOCC3)cc2)C1	·	·	·	·	23	6
COc1ccc(CCN(C)Cc2c(O)ccc3cc(Br)ccc23)cc1OC	-4	-7	-27*	-33	10	-17
CCCCCCCCN1C(=O)[C@H](CC(=O)N2CCN(C(=O)c3ccco3)CC2)C[C@@]2(C(=O)OCC)CCCC=C12	7	87*	-32	13	·	-11
CC(=O)c1cccc(NC(=O)CCS(=O)(=O)c2ccc(Br)s2)c1	19*	-11	-10	0	7	-19
CC1CCCCN1c1ncnc2ccccc12 (stereo not drawn)	·	·	·	·	7	·
O=C(NC12CC3CC(CC(C3)C1)C2)c1ccc([N+](=O)[O-])o1	-2	98*	-7	17	·	7
COc1ccccc1CCNC(=O)CC1C(=O)NCCN1CCCc1ccccc1 (stereo not drawn)	-1	15	-32	·	0	6
SMILES	SIRT5 inh	PAX8 inh HTS	rRNA inh HTS	EWS-Fli inh	PGC1a acetyl inh	LGR2 antag
CCN(CC(=O)NC(=O)NCc1ccccc1)Cc1ccccc1	-6	6	-23*	-2	-4	-18
COc1ccc(NC(=O)CNS(=O)(=O)c2ccc(Cl)cc2)cc1	·	·	·	·	-7	·
O=S(=O)(c1ccc(F)cc1)N1CC[C@@H]2[C@@H](CO)Nc3ccc(Br)cc3[C@@H]21	0	-45	-44	-6	-12	-10
CCCNC(=O)N1CC2(CN(C(=O)CCC)C2)c2c(n(C)c3cc(OC)ccc23)[C@H]1CO	·	·	-1	·	·	·
O=C(C[C@H]1C=C[C@@H](NC(=O)C2CC2)[C@@H](CO)O1)Nc1nccs1	-1	1	0	-4	2	13
Cc1ccc(C)c(-c2cc(C(=O)Nc3cccc(C(=O)O)c3)c3ccccc3n2)c1	1	83*	3	4	-4	-73
C[C@@H]1CN([C@@H](C)CO)C(=O)Cc2cc(NC(=O)Cc3ccccc3)ccc2O[C@H]1CN(C)Cc1ccc(C(F)(F)F)cc1	13	70*	0	·	-9	20
CCC(=O)N1[C@@H]2c3cccc(=O)n3C[C@@H]2[C@@H](CO)[C@@H]1C(=O)N[C@@H](C)c1ccccc1	-1	·	4	12	-1	-6
O=C(NNC(=O)C1CCN(S(=O)(=O)c2cccc(C(F)(F)F)c2)CC1)C1CC1	-3	4	9	-7	·	6
C[C@H](CO)N1C[C@H](C)[C@H](CN(C)C(=O)c2ccncc2)Oc2ncc(C3=CCCC3)cc2C1=O	-2	·	0	-4	12	-5
CC(=O)/C(=N/Nc1ccc(C)cc1)Sc1nnc(CCc2ccccc2)n1-c1ccccc1	-4	12	9	7	·	-2
Cc1ccc(C(=O)O/N=C(\N)c2ccccc2)c(Cl)c1	-1	53	24	75*	20	97*
CC1(C(=O)NCc2cccc(Cl)c2)Cc2c(-c3ccccc3)ccnc2O1 (stereo not drawn)	1	10	1	5	-31	23
